hgDAF12 agonist – H. glycines DAF-12 receptor agonists, primary screen, cell-based, luminescence, HEK293, GAL4 fusion, UAS-luciferase; HEK293 GAL4-hgDAF12 UAS-luciferase reporter, agonist luminescence; normalized to butyrate control; activation, % at 6.8 µM; actives 1.8% (n = 370,000);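 active = activation above a cutoff set at the mean of all screened compounds plus 3 SD, cut at about 10% in these data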;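 note: 0% = DMSO wells and 100% = sodium butyrate wells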
DAX1 inh-1 – DAX1 (NR0B1) inhibitors, primary screen, cell-based, HEK293, Gal4-DAX1, luciferase luminescence. Nuclear receptor subfamily 0 group B member 1 (Homo sapiens), P51843. HEK293 Gal4-DAX1 luciferase reporter. inhibition, % at 6.75 µM. actives 0.99% (n = 340,000). AID 504766, 2011;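 active = inhibition above the mean over all tested compounds plus 3 SD, cut at about 4.2% in these data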;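 note: 0% = DAX1-transfected cells with DMSO and 100% = empty-vector control cells with DMSO; inhibition shows as a rise in luminescence from relieved DAX1 repression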
Target sequence (P51843 207-470 limits assumed): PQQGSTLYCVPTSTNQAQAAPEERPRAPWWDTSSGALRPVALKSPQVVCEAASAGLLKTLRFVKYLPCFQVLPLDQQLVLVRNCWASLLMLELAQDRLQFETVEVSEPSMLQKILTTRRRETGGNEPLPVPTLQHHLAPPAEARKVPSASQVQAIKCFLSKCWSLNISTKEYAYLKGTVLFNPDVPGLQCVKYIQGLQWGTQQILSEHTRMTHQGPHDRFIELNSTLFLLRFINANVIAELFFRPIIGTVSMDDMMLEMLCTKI
hcDAF12 agonist – H. contortus DAF-12 nuclear receptor activators, primary screen, cell-based, luminescence, HEK293, lit1-tk-luc reporter; activation, % at 6.8 µM; actives 1.4% (n = 370,000); HEK293 hcDAF-12 lit1-tk-luc reporter; 0% DMSO, 100% Δ7-dafachronic acid;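 active = activation above the mean of all tested compounds plus 3 SD, cut at about 5.5% in these data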;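 note: 100% = response to 3 µM Δ7-dafachronic acid high control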
ssDAF12 agonist – S. stercoralis DAF-12 nuclear receptor activators, primary screen, cell-based, luminescence, HEK293, GRIP1 co-expression, lit1-tk-luc; activation, % at 6.8 µM; Nuclear hormone receptor DAF-12 (Strongyloides stercoralis); actives 1% (n = 370,000); HEK293 ssDAF-12/GRIP1 lit1-tk-luc reporter; % of 3 µM dafachronic acid response;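 active = activation above the mean over all tested compounds plus 3 SD, cut at about 0.9% in these data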;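 note: 0% = DMSO-only wells and 100% = 3 µM delta7-dafachronic acid wells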
DAX1 inh-2 – DAX1 (NR0B1) inhibitors on StAR promoter, primary screen, cell-based, luminescence, SF-1 (NR5A1), full-length DAX-1; HEK293T StAR-luciferase reporter, SF-1/DAX-1 repression relief; inhibition, % at 6.8 µM; actives 1.1% (n = 370,000);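 active = inhibition above the mean over all tested compounds plus 3 SD, cut at about 3.6% in these data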;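 note: 0% = DAX-1 cells with DMSO and 100% = cells lacking DAX-1 with DMSO; higher inhibition means more luminescence from relief of DAX-1 repression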
SMARCA2 act – SMARCA2 (BRM) function activators, primary screen, cell-based, luminescence, high throughput. actives 1% (n = 370,000). activation, % at 9.1 µM. MG213 cells, MMTV-luciferase reporter, dexamethasone, overnight; in the data active = activation above about 7.8%;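 note: 0% = vehicle wells and 100% = reference activator wells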
Active calls of the source: *; · = no result given. Only some compounds are listed: those with a hit (about 4.8% of all), similar ones and a draw of the others.

SMILES | hgDAF12 agonist | DAX1 inh-1 | hcDAF12 agonist | ssDAF12 agonist | DAX1 inh-2 | SMARCA2 act
Cc1ccc2c(c1)c1c3n2CCN(CCC#N)C3CCC1 (stereo not drawn) | -0.7 | 4.5* | 1.3 | -0.5 | 0.1 | -4.1
O=C(OCC#CCSc1nnc(-c2cccc3ccccc23)o1)c1ccccc1 | 4.2 | · | -0.3 | -2.0 | · | ·
Cc1ccc(NC(=O)CSc2nnc(C)c(=O)n2N)cc1Cl | 0.1 | -0.6 | -0.1 | -1.0 | -0.7 | -4.0
Cc1ccc(C(=O)Nc2ccccc2OC(F)F)cc1 | 10.7* | -0.8 | 0.0 | -0.8 | -0.8 | 0.4
C=CCN=C1NC(c2ccccc2)C(C(=O)OC)=C(C)N1Cc1ccccc1C(F)(F)F (stereo not drawn) | 2.8 | · | -0.9 | -0.1 | -0.3 | -1.8
Cc1onc(-c2ccccc2)c1C(=O)N1CCCc2ccccc21 | 1.1 | -0.9 | 0.3 | 1.0* | 1.0 | -3.8
O=C(CNc1cccc2ccccc12)N/N=C/c1ccc(C(=O)O)cc1 | -0.4 | -1.3 | 5.4 | 1.0* | -0.4 | -1.4
COc1ccc(-n2cc(CNCCCn3ccnc3)c(-c3cccc(F)c3)n2)cc1 | -1.5 | 5.4* | -0.6 | -1.9 | -0.2 | 3.7
Cc1ccc(N2CC(=O)N(NC(=O)CN3CCN(c4ccccc4)CC3)CC2=O)cc1 | -0.6 | 2.4 | 0.3 | -1.3 | -0.5 | -2.4
c1ccc(OCCOc2ncnc3ccccc23)cc1 | 11.1* | 0.3 | 0.5 | -0.7 | 1.4 | 5.5
Cc1ccc2cc(F)c(F)c(F)c2n1 | 7.1 | · | 1.6 | 1.5* | 1.3 | -1.1
O=C1CC(Sc2nnc(-c3ccccc3O)o2)C(=O)N1c1ccccc1 (stereo not drawn) | -2.8 | 1.6 | -1.7 | -1.5 | -0.2 | 0.9
O=C(NC(Cc1c[nH]c2ccccc12)C(=O)O)c1ccccc1 (stereo not drawn) | 1.2 | 0.7 | 2.6 | 1.2* | 0.8 | 3.9
Cc1ccc(S(=O)(=O)Nc2cccc(-c3ccc(N4CCCCCC4)nn3)c2)c(C)c1 | 10.0 | 0.8 | 1.5 | -0.6 | 4.1* | 4.8
Cc1ccc(CCNC(=O)C2CCC(=O)N(Cc3ccccc3F)C2)o1 (stereo not drawn) | 9.8 | -0.2 | 4.2 | -0.5 | 4.1* | 2.5
Cc1ccc(NC(=O)CN(C)C(=O)/C=C/c2cccs2)cc1 | -2.0 | 0.2 | 1.5 | 1.3* | 0.2 | -2.6
C=CCN1C(=O)[C@@H](CC(=O)NCc2cccc(C(F)(F)F)c2)[C@]2(C(=O)OC)CCCCC=C12 | -0.4 | · | -2.6 | -0.8 | -0.3 | -2.1
CCCOc1ccc(C(=O)Nc2ccc(Cl)cn2)cc1 | 10.0 | -0.6 | 5.8* | 0.0 | 3.4 | 4.4
O=C(NNC(=O)c1cc(-c2ccncc2)nc2ccccc12)c1ccccc1F | 4.3 | 1.7 | 4.0 | -0.7 | 2.4 | 5.5
Cc1cccc(C(=O)NC2CCN(S(=O)(=O)c3ccccc3F)CC2)c1 | -2.1 | 4.3* | -3.2 | -1.6 | -0.4 | -1.2
O=C(NC(=S)NC1CCCC1)c1ccccc1 | 12.8* | 0.6 | 4.2 | 0.4 | 3.9* | 2.4
Cc1cc(C)nc(N/C(=N\S(=O)(=O)Cc2ccccc2)Nc2ccccc2Br)n1 | 2.6 | 4.4* | 1.4 | -0.1 | 0.5 | -1.7
Cc1cccc(C(=O)NC2CCCCCCC2)c1 | 11.2* | 3.4 | 3.0 | -0.1 | 1.2 | 2.7
O=c1c2ccccc2n(Cc2ccco2)n1[C@@H](Cc1ccccc1)Cn1cc(-c2ccc(-c3ccccc3)cc2)nn1 | 1.8 | · | -0.8 | -1.5 | 2.0 | -1.1
O=C(CN1C(=O)CCSc2ccccc21)Nc1ccc(F)cc1F | -1.9 | · | -1.0 | -1.0 | 1.1 | -5.1
SMILES | hgDAF12 agonist | DAX1 inh-1 | hcDAF12 agonist | ssDAF12 agonist | DAX1 inh-2 | SMARCA2 act
COc1cccc(-n2c(Cc3cc(=O)[nH]c(=O)[nH]3)nnc2SCC(=O)N2CCCC2)c1 | -0.3 | -1.4 | -0.4 | -1.6 | 0.2 | 0.7
N#CCOc1nc(N2CCOCC2)nc(N2CCOCC2)n1 | 2.2 | 6.0* | -2.1 | -1.1 | -0.1 | -0.9
COc1cccc(C(=O)Cn2c(NCCO)nc3ccccc32)c1 | -0.4 | -0.6 | -0.2 | -0.9 | 0.0 | 1.3
O=C(CN(CC(=O)N1CCOCC1)S(=O)(=O)c1ccc(Br)s1)N1CCOCC1 | 0.8 | 6.8* | -0.3 | -1.4 | -0.1 | -0.2
O=C(NCc1cccc(C(F)(F)F)c1)O[C@H]1CC[C@@]23CCCN2C(=O)CCC[C@H]3C1 | -0.8 | · | -2.5 | -1.6 | · | ·
COc1ccc(-c2cc(C(=O)Nc3cccc(Cl)c3)no2)cc1 | 8.4 | 4.2* | 2.2 | -0.6 | 0.3 | 5.5
c1ccc(C(Cc2nc(-c3cccnc3)no2)c2ccccc2)cc1 | -2.9 | 0.1 | -2.8 | -1.7 | -1.0 | 1.1
O=C(O)C(=O)Cc1c[nH]c2ccccc12 | 3.2 | 2.0 | 1.2 | 1.2* | -0.9 | 0.0
CC(C)N(Cc1ccccc1)C(=O)CN1C(=O)NC2(CCCC2)C1=O | -1.7 | -0.8 | -0.7 | -1.4 | 4.1* | -5.3
CC(C)NC(=O)c1nc2ccccc2s1 | 0.7 | -0.9 | 2.7 | 3.2* | 0.1 | 1.8
CC(=O)N1CCOc2cc(S(=O)(=O)NCc3ccc(F)cc3)c(C)cc21 | -0.1 | 5.6* | -2.2 | -1.4 | -0.1 | 0.4
O=C(OCc1cn(Cc2cccc(F)c2)nn1)N1CCOCC1 | 0.3 | · | 2.8 | -0.9 | 2.0 | -0.9
c1cnc2ccc3ncccc3c2c1 | 4.5 | 5.0* | 2.0 | -1.2 | 0.8 | 3.1
O=C(/C=C/c1ccc2c(c1)OCCCO2)c1ccccc1O | 11.4* | 2.8 | 2.5 | -0.1 | 1.7 | 3.3
CCOc1ccccc1CNC(=O)c1ccccc1NC(=O)C1=CSCCO1 | 0.2 | 0.0 | -2.2 | -0.7 | 0.1 | -1.4
CC(OC(=O)c1nccnc1N)C(=O)Nc1ccc(S(=O)(=O)N2CCCC2)cc1 (stereo not drawn) | -1.2 | 4.6* | -1.3 | -1.0 | 0.5 | -2.4
COc1ccc(-n2c(C)cc(-c3cn4cccc(C)c4n3)c2C)cc1 | -0.6 | 0.7 | 3.0 | -0.9 | -0.4 | 3.1
CCC(C)CNC(=O)CN1C(=O)C2CCCCN2C(=O)c2ccccc21 (stereo not drawn) | -1.9 | · | 0.2 | -0.6 | 0.5 | -0.3
O=C1N=C(N2CCCCC2)S/C1=C\c1ccccc1F | 4.4 | 4.3* | 0.3 | -0.6 | 0.2 | 1.4
CC1=C(C(=O)Nc2ccccn2)C(c2ccc(Cl)cc2)NC(=S)N1 (stereo not drawn) | 8.5 | 0.4 | 0.6 | -0.4 | 1.5 | 0.9
CN(N=Cc1ccccc1O)C(=O)c1ccccc1N | 6.3 | · | 0.2 | -1.2 | 0.3 | -1.6

High-throughput results from PubChem BioAssay.
